Reference: the supplement of paper PMC10849652
Targets with a hit are over-represented here; the source holds about 8,800 in all. About 0.5% of all pairs of compound and target were hits.

What was measured:
Assay in all cases: log2 fold change, soluble protein after heating vs DMSO (PISA); higher = thermal stabilisation; K562 lysate, 10 uM; active = over 0.2 and 3.5 SD of the protein, either way, in both replicates (recomputed)
alvocidib = compound: CN1CC[C@H](c2c(O)cc(O)c3c(=O)cc(-c4ccccc4Cl)oc23)[C@H](O)C1 [alvocidib]
Method in brief: (§1)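 K562 pellets were dounce-homogenised in PBS pH 7.4 with 1 mM MgCl2, and the crude extract at 1 mg/mL protein was treated with 10 μM compound for 30 min. Aliquots were heated for 3 min across 48°C-58°C, pooled, and brought to 0.5% NP-40 at 4°C; soluble protein was the supernatant after 21,000xg for 90 min. Soluble protein was quantified by TMTpro 16plex LC-MS/MS with channel sums equalised, and reported as log2 fold change in thermal stability against DMSO controls, with values from duplicates.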

Tubastatin A = compound: CN1CCc2c(c3ccccc3n2Cc2ccc(C(=O)NO)cc2)C1 [Tubastatin A]
Method in brief: as §1

[1] = compound: CNC(=O)C1=CC=CC=C1NC2=NC(=NC=C2Cl)NC3=C(C=C(C=C3)N4CCOCC4)OC
Method in brief: as §1

defactinib = compound: CNC(=O)c1ccc(Nc2ncc(C(F)(F)F)c(NCc3nccnc3N(C)S(C)(=O)=O)n2)cc1 [defactinib]
Method in brief: as §1

[2] = compound: CNc1nc(-c2ccc3c(N)n[nH]c3c2)cc(N2C[C@@H](C(=O)NC3CCCCC3)CC[C@H]2C)n1
Method in brief: as §1

encorafenib = compound: COC(=O)N[C@@H](C)CNc1nccc(-c2cn(C(C)C)nc2-c2cc(Cl)cc(NS(C)(=O)=O)c2F)n1 [encorafenib]
Method in brief: as §1

[3] = compound: COC(=O)[C@H](CCSC)NC(=O)C1=C(C=C(C=C1)NC[C@H](CS)N)C2=CC=CC=C2
Method in brief: as §1

alisertib = compound: COc1cc(Nc2ncc3c(n2)-c2ccc(Cl)cc2C(c2c(F)cccc2OC)=NC3)ccc1C(=O)O [alisertib]
Method in brief: as §1

[4] = compound: COc1cc2nc(-c3cc(F)ccc3O)nc(N[C@@H]3CNC[C@H]3C(C)(C)O)c2cc1OC
Method in brief: as §1

gefitinib = compound: COc1cc2ncnc(Nc3ccc(F)c(Cl)c3)c2cc1OCCCN1CCOCC1 [gefitinib]
Method in brief: as §1

lapatinib = compound: CS(=O)(=O)CCNCc1ccc(-c2ccc3ncnc(Nc4ccc(OCc5cccc(F)c5)c(Cl)c4)c3c2)o1 [lapatinib]
Method in brief: as §1

pictilisib = compound: CS(=O)(=O)N1CCN(Cc2cc3nc(-c4cccc5[nH]ncc45)nc(N4CCOCC4)c3s2)CC1 [pictilisib]
Method in brief: as §1

crizotinib = compound: C[C@@H](Oc1cc(-c2cnn(C3CCNCC3)c2)cnc1N)c1c(Cl)ccc(F)c1Cl [crizotinib]
Method in brief: as §1

[5] = compound: C[C@H](C1=CC=C(C=C1)C(=O)NC2=C3C=CNC3=NC=C2)N
Method in brief: as §1

duvelisib = compound: C[C@H](Nc1ncnc2nc[nH]c12)c1cc2cccc(Cl)c2c(=O)n1-c1ccccc1 [duvelisib]
Method in brief: as §1

gandotinib = compound: Cc1cc(Nc2cc(CN3CCOCC3)c3nc(C)c(Cc4ccc(Cl)cc4F)n3n2)n[nH]1 [gandotinib]
Method in brief: as §1

tozasertib = compound: Cc1cc(Nc2cc(N3CCN(C)CC3)nc(Sc3ccc(NC(=O)C4CC4)cc3)n2)n[nH]1 [tozasertib]
Method in brief: as §1

doramapimod = compound: Cc1ccc(-n2nc(C(C)(C)C)cc2NC(=O)Nc2ccc(OCCN3CCOCC3)c3ccccc23)cc1 [doramapimod]
Method in brief: as §1

bafetinib = compound: Cc1ccc(NC(=O)c2ccc(CN3CC[C@H](N(C)C)C3)c(C(F)(F)F)c2)cc1Nc1nccc(-c2cncnc2)n1 [bafetinib]
Method in brief: as §1

[6] = compound: Cc1cccc(CC(=O)N2CCc3c2ccc(-c2cn(C)c4ncnc(N)c24)c3F)n1
Method in brief: as §1

Measured: log2 fold change

PPP3CA isoform 2 (UniProt Q08209)
inactive: alvocidib 0.043 | Tubastatin A 0.017 | [1] 0.033 | defactinib 0.101 | [2] 0.01 | encorafenib 0.023 | [3] 0 | alisertib 0.061 | [4] -0.001 | gefitinib 0.09 | lapatinib -0.008 | pictilisib 0.085 | crizotinib 0.048 | [5] 0.075 | duvelisib 0.008 | gandotinib -0.099 | tozasertib -0.068 | doramapimod -0.006 | bafetinib -0.026 | [6] -0.091

QKI (UniProt Q96PU8)
inactive: alvocidib -0.058 | Tubastatin A -0.005 | [1] 0.024 | defactinib 0.029 | [2] -0.02 | encorafenib 0.045 | [3] -0.206 | alisertib 0.069 | [4] 0.009 | gefitinib 0.021 | lapatinib -0.002 | pictilisib 0.015 | crizotinib 0.047 | duvelisib -0.017 | gandotinib 0.163 | tozasertib -0.021 | doramapimod -0.043 | bafetinib -0.056 | [6] 0.155
active: [5] -0.212

PHKB isoform 3 (UniProt Q93100)
Chain of UniProt Q93100 (Q93100 whole entry, looked up): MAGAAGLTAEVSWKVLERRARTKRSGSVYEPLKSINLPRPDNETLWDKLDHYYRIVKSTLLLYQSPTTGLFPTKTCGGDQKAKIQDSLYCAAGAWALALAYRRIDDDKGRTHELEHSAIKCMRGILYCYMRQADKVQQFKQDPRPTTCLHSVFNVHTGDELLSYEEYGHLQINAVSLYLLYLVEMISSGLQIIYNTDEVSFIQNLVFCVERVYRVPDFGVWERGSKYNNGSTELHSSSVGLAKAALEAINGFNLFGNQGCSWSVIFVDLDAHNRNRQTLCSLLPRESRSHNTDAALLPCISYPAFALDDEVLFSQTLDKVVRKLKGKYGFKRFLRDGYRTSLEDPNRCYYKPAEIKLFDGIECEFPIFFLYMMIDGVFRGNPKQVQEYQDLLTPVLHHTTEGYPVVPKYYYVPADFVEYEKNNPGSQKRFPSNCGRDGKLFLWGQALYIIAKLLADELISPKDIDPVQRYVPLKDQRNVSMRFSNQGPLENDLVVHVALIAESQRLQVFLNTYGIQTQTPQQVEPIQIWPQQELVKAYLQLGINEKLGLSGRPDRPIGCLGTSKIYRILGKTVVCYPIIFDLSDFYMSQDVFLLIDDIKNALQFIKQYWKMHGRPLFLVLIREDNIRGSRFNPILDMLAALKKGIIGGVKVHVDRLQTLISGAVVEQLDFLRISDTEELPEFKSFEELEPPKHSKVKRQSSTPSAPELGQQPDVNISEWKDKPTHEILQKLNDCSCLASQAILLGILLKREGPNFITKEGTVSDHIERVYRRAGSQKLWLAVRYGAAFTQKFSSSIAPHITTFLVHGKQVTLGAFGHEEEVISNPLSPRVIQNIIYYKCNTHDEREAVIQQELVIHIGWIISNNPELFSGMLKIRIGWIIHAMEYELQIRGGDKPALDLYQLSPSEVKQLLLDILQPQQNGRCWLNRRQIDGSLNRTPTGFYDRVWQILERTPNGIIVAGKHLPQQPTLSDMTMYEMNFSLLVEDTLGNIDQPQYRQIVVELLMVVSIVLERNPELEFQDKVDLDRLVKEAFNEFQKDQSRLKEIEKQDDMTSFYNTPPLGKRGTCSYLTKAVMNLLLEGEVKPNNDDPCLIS
inactive: alvocidib 0.04 | Tubastatin A -0.099 | [1] 0.223 | defactinib -0.006 | [2] -0.018 | encorafenib -0.019 | [3] 0.015 | alisertib 0.006 | [4] 0.107 | gefitinib 0.03 | lapatinib -0.042 | pictilisib 0.025 | crizotinib 0.026 | [5] -0.126 | duvelisib -0.025 | gandotinib 0.127 | tozasertib -0.021 | doramapimod -0.061 | bafetinib -0.012 | [6] 0.027

PFKFB4 (UniProt Q16877)
Chain of UniProt Q16877 (Q16877 whole entry, looked up): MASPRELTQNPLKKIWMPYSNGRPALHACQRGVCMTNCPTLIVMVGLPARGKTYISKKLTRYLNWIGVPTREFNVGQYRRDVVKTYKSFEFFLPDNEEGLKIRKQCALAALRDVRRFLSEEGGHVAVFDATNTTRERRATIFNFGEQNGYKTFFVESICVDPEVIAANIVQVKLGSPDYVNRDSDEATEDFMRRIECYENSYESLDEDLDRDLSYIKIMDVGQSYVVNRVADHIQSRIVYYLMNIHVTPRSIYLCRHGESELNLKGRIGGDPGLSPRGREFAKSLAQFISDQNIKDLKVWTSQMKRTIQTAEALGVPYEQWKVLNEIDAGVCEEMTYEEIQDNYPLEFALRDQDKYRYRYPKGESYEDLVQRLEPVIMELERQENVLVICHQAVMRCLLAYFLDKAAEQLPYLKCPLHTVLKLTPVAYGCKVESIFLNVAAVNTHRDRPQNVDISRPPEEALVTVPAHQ
inactive: alvocidib -0.03 | Tubastatin A -0.009 | [1] 0.029 | defactinib 0.011 | [2] -0.027 | encorafenib 0.02 | [3] -0.019 | [4] -0.016 | lapatinib -0.008 | pictilisib -0.061 | crizotinib -0.034 | [5] -0.027 | duvelisib 0.011 | gandotinib -0.044 | tozasertib -0.012 | doramapimod 0.009 | bafetinib -0.003 | [6] 0.039

PHOSPHO2 (UniProt Q8TCD6)
Chain of UniProt Q8TCD6 (Q8TCD6 whole entry, looked up): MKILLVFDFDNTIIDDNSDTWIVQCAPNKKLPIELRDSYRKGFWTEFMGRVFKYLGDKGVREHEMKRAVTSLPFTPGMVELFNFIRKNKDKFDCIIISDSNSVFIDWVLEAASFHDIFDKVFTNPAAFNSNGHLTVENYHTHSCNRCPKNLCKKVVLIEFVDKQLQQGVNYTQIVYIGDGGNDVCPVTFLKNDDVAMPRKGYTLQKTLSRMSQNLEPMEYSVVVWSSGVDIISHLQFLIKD
inactive: alvocidib 0.053 | Tubastatin A -0.042 | [1] -0.026 | defactinib -0.008 | [2] -0.008 | encorafenib -0.02 | alisertib -0.013 | [4] -0.008 | gefitinib 0.016 | lapatinib -0.043 | pictilisib 0.015 | crizotinib -0.001 | [5] -0.063 | duvelisib -0.044 | gandotinib -0.009 | tozasertib -0.184 | doramapimod -0.045 | bafetinib -0.024 | [6] -0.002
active: [3] 0.356

PPT2, A0A140T9Y1
inactive: alisertib -0.144 | gefitinib 0.006

PDIA4, A0A499FI48
inactive: alvocidib 0.336 | [2] -0.003 | crizotinib -0.063 | duvelisib -0.101 | gandotinib -0.18 | doramapimod -0.039 | [6] -0.154
active: [5] 1.32

NA (UniProt Q4G0T1)
inactive: alvocidib -0.132 | Tubastatin A -0.272 | [1] -0.115 | [2] -0.062 | crizotinib 0.023 | [5] -0.044 | duvelisib 0.035 | gandotinib -0.015 | doramapimod 0.042 | [6] 0.034

PRR4 (UniProt Q16378)
inactive: alvocidib -0.033 | Tubastatin A 0.181 | [1] 0.215 | defactinib 0.08 | encorafenib -0.396 | [3] 0.126 | alisertib 0.075 | [4] -0.011 | gefitinib 0.026 | lapatinib 0.047 | [5] 0.291 | gandotinib -0.34 | tozasertib 0.412 | [6] 0.252

PRADC1 (UniProt Q9BSG0)
Chain of UniProt Q9BSG0 (Q9BSG0 whole entry, looked up): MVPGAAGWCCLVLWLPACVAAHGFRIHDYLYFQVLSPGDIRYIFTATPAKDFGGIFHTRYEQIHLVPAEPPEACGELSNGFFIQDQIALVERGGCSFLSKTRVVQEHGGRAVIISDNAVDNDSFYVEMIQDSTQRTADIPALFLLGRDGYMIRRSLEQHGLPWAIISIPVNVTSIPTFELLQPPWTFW
inactive: alvocidib -0.141 | Tubastatin A 0.04 | [1] -0.126 | [2] 0.059 | alisertib 0.109 | [4] 0.212 | gefitinib -0.071 | lapatinib -0.088 | pictilisib 0.091 | crizotinib 0.075 | [5] 0.166 | duvelisib -0.069 | gandotinib -0.002 | doramapimod -0.041 | bafetinib -0.149 | [6] -0.087

PECR (UniProt Q9BY49)
Chain of UniProt Q9BY49 (Q9BY49 whole entry, looked up): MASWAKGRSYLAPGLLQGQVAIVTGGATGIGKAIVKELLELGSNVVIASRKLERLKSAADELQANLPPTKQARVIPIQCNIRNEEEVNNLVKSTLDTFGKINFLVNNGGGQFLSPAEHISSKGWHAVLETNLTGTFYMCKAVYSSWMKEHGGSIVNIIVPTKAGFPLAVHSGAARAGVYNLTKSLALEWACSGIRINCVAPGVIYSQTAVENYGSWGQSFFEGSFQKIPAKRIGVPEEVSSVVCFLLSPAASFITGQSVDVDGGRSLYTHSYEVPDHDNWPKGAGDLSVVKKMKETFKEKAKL
inactive: encorafenib 0.101 | [3] -0.184 | tozasertib -0.053

PRIMPOL (UniProt Q96LW4)
inactive: Tubastatin A -0.159 | [1] 0.036 | defactinib 0.076 | [2] 0.071 | encorafenib 0.055 | [3] -0.37 | alisertib -0.113 | gefitinib 0.045 | pictilisib 0.02 | crizotinib -0.097 | duvelisib 0.003 | tozasertib -0.031 | doramapimod 0.014 | bafetinib -0.225

PTK2B (UniProt Q14289)
Chain of UniProt Q14289 (Q14289 whole entry, looked up): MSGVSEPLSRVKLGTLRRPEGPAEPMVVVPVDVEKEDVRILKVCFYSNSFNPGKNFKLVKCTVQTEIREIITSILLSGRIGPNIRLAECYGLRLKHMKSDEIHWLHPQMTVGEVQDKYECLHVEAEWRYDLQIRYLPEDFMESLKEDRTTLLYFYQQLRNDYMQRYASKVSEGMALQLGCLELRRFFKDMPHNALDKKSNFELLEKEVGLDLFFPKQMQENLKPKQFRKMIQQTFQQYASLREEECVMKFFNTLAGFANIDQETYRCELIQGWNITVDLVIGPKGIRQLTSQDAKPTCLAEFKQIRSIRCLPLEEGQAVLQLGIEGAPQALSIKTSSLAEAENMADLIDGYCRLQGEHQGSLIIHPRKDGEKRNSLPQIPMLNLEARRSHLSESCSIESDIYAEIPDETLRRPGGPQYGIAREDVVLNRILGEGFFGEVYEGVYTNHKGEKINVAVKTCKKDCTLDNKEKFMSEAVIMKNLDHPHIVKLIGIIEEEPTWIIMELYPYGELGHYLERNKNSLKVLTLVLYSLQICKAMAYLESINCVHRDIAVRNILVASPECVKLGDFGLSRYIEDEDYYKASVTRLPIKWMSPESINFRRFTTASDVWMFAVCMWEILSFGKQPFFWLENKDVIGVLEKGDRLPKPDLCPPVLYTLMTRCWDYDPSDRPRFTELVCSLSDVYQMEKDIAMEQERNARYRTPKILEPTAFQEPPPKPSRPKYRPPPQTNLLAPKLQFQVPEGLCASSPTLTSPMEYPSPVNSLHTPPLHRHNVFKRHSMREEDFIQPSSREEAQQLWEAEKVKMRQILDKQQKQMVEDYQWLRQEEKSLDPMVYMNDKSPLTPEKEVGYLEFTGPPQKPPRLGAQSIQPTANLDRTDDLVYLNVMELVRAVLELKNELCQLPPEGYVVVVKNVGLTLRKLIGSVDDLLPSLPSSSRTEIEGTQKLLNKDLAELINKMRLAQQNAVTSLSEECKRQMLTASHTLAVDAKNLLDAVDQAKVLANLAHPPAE
active: [1] 0.401 | gandotinib 0.385
inactive: Tubastatin A -0.071 | defactinib 0.315 | [2] -0.063 | encorafenib -0.048 | [3] -0.007 | alisertib 0.093 | [4] 0.103 | gefitinib -0.056 | lapatinib -0.075 | pictilisib -0.043 | [5] -0.026 | duvelisib -0.034 | tozasertib 0.019 | bafetinib 0.098 | [6] -0.05

PICALM (UniProt H0YCY1)
inactive: [1] -0.018

PPIC (UniProt P45877)
Chain of UniProt P45877 (P45877 whole entry, looked up): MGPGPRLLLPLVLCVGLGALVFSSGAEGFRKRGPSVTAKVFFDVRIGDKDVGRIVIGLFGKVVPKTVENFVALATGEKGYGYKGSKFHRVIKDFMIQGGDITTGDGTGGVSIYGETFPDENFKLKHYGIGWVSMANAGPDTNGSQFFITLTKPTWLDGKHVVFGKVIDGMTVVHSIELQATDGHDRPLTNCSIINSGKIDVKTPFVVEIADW
inactive: alvocidib -0.031 | Tubastatin A 0.089 | [1] 0.024 | defactinib 0.077 | [2] -0.052 | alisertib 0.004 | gefitinib 0.103 | pictilisib -0.003 | crizotinib -0.131 | [5] -0.078 | duvelisib -0.095 | gandotinib -0.042 | doramapimod 0.086 | bafetinib -0.061 | [6] 0.079

PHF14 (UniProt O94880)
Chain of UniProt O94880 (O94880 whole entry, looked up): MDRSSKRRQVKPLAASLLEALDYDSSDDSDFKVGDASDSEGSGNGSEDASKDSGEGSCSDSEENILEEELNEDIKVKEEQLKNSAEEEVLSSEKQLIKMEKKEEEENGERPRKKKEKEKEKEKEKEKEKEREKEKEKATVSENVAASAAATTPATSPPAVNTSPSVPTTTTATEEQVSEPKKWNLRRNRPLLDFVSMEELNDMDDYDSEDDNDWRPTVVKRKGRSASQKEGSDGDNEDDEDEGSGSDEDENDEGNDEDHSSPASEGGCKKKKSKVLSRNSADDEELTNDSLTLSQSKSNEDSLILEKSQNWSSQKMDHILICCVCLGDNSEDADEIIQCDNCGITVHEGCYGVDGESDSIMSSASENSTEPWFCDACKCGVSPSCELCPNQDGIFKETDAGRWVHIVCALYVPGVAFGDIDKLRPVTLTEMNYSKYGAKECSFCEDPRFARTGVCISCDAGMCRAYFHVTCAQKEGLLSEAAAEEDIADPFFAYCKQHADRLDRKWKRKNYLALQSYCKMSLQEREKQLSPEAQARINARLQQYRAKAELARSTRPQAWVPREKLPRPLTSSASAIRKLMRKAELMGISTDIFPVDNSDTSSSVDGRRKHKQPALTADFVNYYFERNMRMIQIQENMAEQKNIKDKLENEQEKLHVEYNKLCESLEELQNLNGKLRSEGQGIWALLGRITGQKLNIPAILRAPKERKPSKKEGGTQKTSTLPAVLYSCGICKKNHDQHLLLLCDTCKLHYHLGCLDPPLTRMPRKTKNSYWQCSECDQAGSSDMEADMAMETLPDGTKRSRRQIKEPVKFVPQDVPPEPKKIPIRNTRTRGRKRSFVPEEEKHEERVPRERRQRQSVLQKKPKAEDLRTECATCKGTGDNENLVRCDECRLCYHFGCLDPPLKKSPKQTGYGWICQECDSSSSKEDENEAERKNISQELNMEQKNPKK
inactive: Tubastatin A 0.01 | defactinib -0.012 | [2] 0.02 | encorafenib -0.014 | [3] 0.1 | alisertib 0.044 | [4] -0.069 | gefitinib -0.042 | lapatinib 0.199 | pictilisib -0.049 | duvelisib 0.024 | tozasertib -0.117 | bafetinib -0.013

POLR2M (UniProt Q6EEV4)
inactive: alvocidib 0.085 | [1] 0.075 | defactinib 0.125 | [2] 0.108 | encorafenib -0.001 | [3] -0.081 | [4] 0.038 | lapatinib 0.047 | pictilisib -0.07 | crizotinib -0.064 | [5] 0.026 | duvelisib -0.049 | gandotinib -0.154 | tozasertib 0.055 | doramapimod -0.041 | bafetinib -0.116 | [6] 0.046

PPP1R12B isoform 6 (UniProt O60237)
inactive: Tubastatin A 0.081 | [1] 0.006 | defactinib -0.046 | [2] 0.016 | encorafenib -0.011 | [3] 0.145 | [4] 0.072 | lapatinib -0.079 | pictilisib 0.017 | crizotinib -0.347 | duvelisib 0.036 | tozasertib -0.015 | doramapimod 0.047 | bafetinib 0.05

PIP5K1A (UniProt Q99755)
Chain of UniProt Q99755 (Q99755 whole entry, looked up): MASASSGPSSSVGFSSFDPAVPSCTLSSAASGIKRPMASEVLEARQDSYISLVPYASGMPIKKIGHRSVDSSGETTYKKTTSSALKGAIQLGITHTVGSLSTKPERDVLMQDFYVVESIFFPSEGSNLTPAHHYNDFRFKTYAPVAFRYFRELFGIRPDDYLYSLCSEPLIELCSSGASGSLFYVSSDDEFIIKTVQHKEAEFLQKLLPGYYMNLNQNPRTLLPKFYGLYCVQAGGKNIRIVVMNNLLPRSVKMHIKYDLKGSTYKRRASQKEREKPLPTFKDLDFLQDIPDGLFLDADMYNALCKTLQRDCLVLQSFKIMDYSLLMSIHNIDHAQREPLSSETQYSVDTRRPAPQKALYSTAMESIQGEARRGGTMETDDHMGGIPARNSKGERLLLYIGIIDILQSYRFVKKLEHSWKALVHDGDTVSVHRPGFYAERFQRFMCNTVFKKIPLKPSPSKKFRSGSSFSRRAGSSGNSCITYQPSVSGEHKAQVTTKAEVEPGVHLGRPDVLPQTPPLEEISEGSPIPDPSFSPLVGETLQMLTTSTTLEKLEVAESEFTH
inactive: alvocidib 0.077 | Tubastatin A -0.043 | [1] 0.027 | [2] -0.074 | alisertib -0.121 | [4] -0.023 | gefitinib -0.024 | lapatinib -0.117 | pictilisib 0.07 | crizotinib -0.168 | [5] 0.03 | duvelisib -0.043 | gandotinib -0.013 | doramapimod 0.093 | bafetinib -0.062 | [6] -0.034

PRG4 (UniProt Q92954)
active: alvocidib -0.826 | [5] -1.36
inactive: Tubastatin A 0.103 | [2] 0.204 | alisertib -0.045 | [4] 0.093 | gefitinib -0.076 | lapatinib -0.097 | pictilisib -0.408 | crizotinib -0.118 | duvelisib 0.042 | gandotinib 0.051 | doramapimod 0.201 | bafetinib -0.238 | [6] 0.278
